# Pf growth 48h = P. falciparum growth inhibition at 48 hours (one generation); P. falciparum luciferase growth in erythrocytes, 48 h; 310,000 tested, 5.9% active; Potency, µM (titrated, usually from 28.7 µM), inactives show top-dose activity change, negative = inhibition, usual class: inhibitors; AID 504832
#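 Erythrocytes infected with P. falciparum carrying an integrated firefly luciferase reporter (2% hematocrit, 0.1% parasitemia final) were exposed to compounds in RPMI 1640 with 0.5% Albumax at 37 C, 5% CO2. Growth inhibition was scored as reduced luminescence.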
# HCV inhibitor = inhibitors of hepatitis C virus infection; Potency, µM (series often up to 41.8 µM), for the others: at the top dose activity change, negative = inhibition, usual class: inhibitors; 340,000 tested, 3.4% active; Huh7.5.1 HCVcc-Cre infection, luciferase reporter, 44 h
#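 Compounds are dispensed onto cells plated 4 h earlier at 1,000 per well, with HCVcc-Cre virus (about 0.5 moi) added next. Following 44 h of culture, luminescent signal is measured for 15 sec after 15 min with substrate at room temperature.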
# Pf growth 96h = P. falciparum growth inhibition at 96 hour, primary screen for plastid delayed-death inhibitors; P. falciparum luciferase reporter growth, 96 h; Potency, µM (doses to about 28.7 µM), for inactives: at the top dose activity change, negative = inhibition, usual class: inhibitors; 320,000 tested, 6.9% active
#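 P. falciparum expressing integrated firefly luciferase, in erythrocytes at 2% hematocrit, 0.05% parasitemia, incubated with compounds 96 h at 37 C, 5% CO2. Growth inhibition read as loss of luminescence; two-generation exposure targets delayed-death apicoplast inhibitors.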
# AMA1-RON2 inh = disrupts binding of P. falciparum AMA1 to RON2 | AlphaScreen AMA1-biotinylated RON2 peptide binding | Potency, µM (highest dose often 58.2 µM), for inactives: top-dose activity change, negative = inhibition, actives largely listed as inhibitors | 360,000 tested, 0.2% active;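 further: 0% = vehicle wells and -100% = peptide control; nearly all actives have a fitted effect of over 45% in size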
#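 AMA1 (3D7) with his tag at 25 nM final met compounds first, then biotinylated RON2 peptide at 25 nM; detection used donor plus acceptor beads, 10 µg/mL apiece, read by AlphaScreen after 30 min at room temperature.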
# An asterisk follows results filed as active; u = inconclusive; x = no result shown; ! = not active in a repeat; [ ] = dose if it differs, or a comment. Hits are enriched below; roughly 11% of the tested compounds scored in any of these assays. The call rests on the fitted dose curve; in most records, active means well fitted curve in the direction sought with a large enough effect; inconclusive means small, poorly fitted or top-dose-only effect, or another doubt; inactive means no such curve, though single readings can be large; an effect the other way counts as inactive or inconclusive. Unless noted, on the % scale 0 is the no-effect control and ±100 the full control effect; potency means the concentration at half of the fitted maximal effect.
SMILES,Pf growth 48h,HCV inhibitor,Pf growth 96h,AMA1-RON2 inh
Cc1ccc(S(=O)(=O)N2CCN(C(=O)COC(=O)/C=C/c3cccc([N+](=O)[O-])c3)CC2)c(C)c1,x,-12.7%,x,2.0%
CCCn1c(SCc2ccccc2)nc2c1c(=O)[nH]c(=O)n2C,-23.8%,2.3%,x,-1.4%
CCc1nc(NC(=O)c2sc(C)nc2C)sc1C(=O)OC,11.1%,-21.5%,u,3.4%
CCCCn1c(N)c(N(CC(C)C)C(=O)c2cc(-c3ccc(F)cc3)nc3ccccc23)c(=O)[nH]c1=O,11.7µM*,9.0%,u,13.1%
CC(C)[C@H](NC(=O)OCc1ccccc1)C(=O)OCC(=O)NCCc1ccccc1,5.8%,2.2%,18.1%,-9.9%
CCOC(=O)c1c(O)c2cc(Cl)ccc2n(CC)c1=O,-20.0%,-6.2%,u,0.8%
Nc1c(C(=O)c2ccccc2)sc(Nc2ccccc2)c1S(=O)(=O)c1ccccc1,u,14.1µM*,u,-26.2%
CCC(C)CCN1C(N(C)C)=NC[C@@H]1CC(C)C (stereo partly specified),13.1µM*,u,u,24.4%
Cc1cc(NC(=O)c2c(-c3c(F)cccc3Cl)noc2C)no1,u,4.2%,-14.1%,-2.4%
Cc1cccc(COCC(Cc2ccccc2)N2CCN(C(=O)c3cccc(C)c3)CCC2=O)c1 (stereo unspecified),13.1µM*,-8.6%[8.37 µM],u,4.4%
COc1ccc(CN2CCC2(C)C(=O)Nc2ccc(OC)c(OC)c2)cc1 (stereo unspecified),x,x,x,-1.5%
C=C1CCN(C(C)C(=O)O)S(=O)(=O)c2ccccc21 (stereo unspecified),16.0%,1.41µM*,-2.5%,5.8%
Cc1ccccc1C(=O)Nc1ccnn1C1CCN(C(=O)c2cnsn2)CC1,4.8%,14.3%,-23.9%,4.8%
CCc1cc(Cl)c(OC)c(C(=O)NC[C@@H]2CCCN2CC)c1O,x,5.01µM*,x,5.2%
NC1=NC(S)C2N=CN=C2N1 (stereo unspecified),u,x,7.57µM*,x
Cc1cc(C)c(C(=O)COC(=O)c2cc([N+](=O)[O-])ccc2N2CCOCC2)cc1C,10.4µM*,-22.4%,u,-0.4%
O=C(NCCCN1CCN(Cc2ccccc2)CC1)C1CCN(c2nnc(-n3cccc3)s2)CC1,u,u,63.3%,-5.7%
CCOC(=O)[C@]12Cc3cc(Cl)ccc3[C@H]1N(Cc1ccccc1)C(=O)c1ccccc12,x,-12.9%[8.37 µM],x,-5.4%
O=C(N/N=C/c1ccc2c(c1)OCO2)c1cc(-c2ccncc2)nc2ccccc12,u,u,u,0.0%
O=C(c1cccc(F)c1F)N1CCCC1,4.6%,1.3%,-22.7%,-15.5%
CCCCn1c(N)c(N(C(=O)CSc2nnc(C)n2-c2ccccc2)C2CCCC2)c(=O)[nH]c1=O,-24.5%,-7.3%,-19.5%,-1.2%
O=[N+]([O-])c1ccc(N2CCN(CCOc3nonc3-c3ccccc3)CC2)c(Cl)c1,9.7%,6.31µM*,u,1.9%
COc1ccc(NC(=O)COC(=O)c2cc([N+](=O)[O-])ccc2N2CCOCC2)cc1,89.5%,u,-1.0%,-17.9%
CN1C2CCC1CC(OC(c1ccccc1)c1ccc(Cl)cc1)C2 (stereo unspecified),4.78µM*,x,8.5%,x
CC(C)n1c2ccccc2c2nnc(SCC(=O)Nc3ccccc3C(=O)O)nc21,u,6.3%,-7.3%,-3.9%
SMILES,Pf growth 48h,HCV inhibitor,Pf growth 96h,AMA1-RON2 inh
CCNc1ccc(Br)cc(C(=O)/C=C/c2ccccc2Cl)c1=O,x,12.6µM*,x,-17.6%
CC1CCc2ccccc2N1CC(=O)Nc1cccc(S(=O)(=O)N2CCCC2)c1 (stereo unspecified),11.7µM*,31.6µM*,u,u
Cc1ccc(S(=O)(=O)N2CCOCC2)cc1C(=O)O,7.3%,14.8%,x,-7.8%
CCCCn1c(N)c(N(CCOC)C(=O)c2cc(-c3ccc(OC)c(OC)c3)nc3ccccc23)c(=O)[nH]c1=O,u,2.0%,-5.7%,21.2%
COc1ccc(-c2cc(C)no2)cc1S(=O)(=O)Nc1ccccc1,u,u,u,-1.1%
CCOc1ccc(NC(=O)CN(C)C(=O)c2c(-c3c(F)cccc3Cl)noc2C)cc1OCC,u,u,1.04µM*,-19.1%
CCOc1ccccc1NC(=O)c1cc(-c2ccccn2)nc2ccccc12,14.7µM*,-1.2%,u,8.2%
COCCN(C(=O)c1csnn1)C(C(=O)NC1CCCCC1)c1ccccc1 (stereo unspecified),18.8%,15.0%,15.6%,10.1%
N#Cc1c(C(F)(F)F)cc(-c2ccccc2)nc1SCC(=O)Nc1sc2c(c1C#N)CCC2,u,-5.1%,11.7µM*,-15.4%
COC(=O)c1ccc(CNC(=O)C(NC(=O)c2ccco2)C(C)C)cc1 (stereo unspecified),3.6%,9.1%,10.6%,1.0%
COC(=O)C1=C(c2cccc(OCc3ccccc3)c2)C[C@@H]2CC[C@H]1N2C(=O)NCCOc1ccccc1Cl,13.1µM*,u,u,-13.7%
C[C@@H]1CN([C@H](C)CO)C(=O)CCCn2nncc2CO[C@H]1CN(C)Cc1ccccc1C(F)(F)F,x,x,x,4.0%
CC1(C)NC(=O)N(CC(=O)OCC(=O)Nc2cc(S(=O)(=O)N3CCCCCC3)ccc2Cl)C1=O,-7.5%,u,-7.5%,14.9%[11.6 µM]
CC(=O)c1ccc(S(=O)(=O)N(C)CC(=O)NCc2ccco2)cc1,41.1%,5.7%,13.2%,-1.3%[11.6 µM]
NC(=O)[C@H](Cc1cc2ccccc2s1)NC(=O)[C@@H]1CC2(CC(c3cccc(NC(=O)[C@@H]4CCC(=O)N4)c3)=NO2)CN1C(=O)/C=C/c1c(F)cccc1Cl (stereo partly specified),4.15µM*,-11.0%,2.94µM*,-10.6%
COc1ccc(Cn2nnnc2C(c2cc3ccc(OC)cc3[nH]c2=O)N2CCCCCC2)cc1 (stereo unspecified),9.28µM*,-5.2%,7.8%,7.1%
Cc1cc(C)cc(NC(=O)c2cccc(N3C(=O)C4C5C=CC(C5)C4C3=O)c2)c1 (stereo unspecified),u,-12.1%,4.65µM*,-2.9%
Cc1ccc(C)c(OCC(O)CN2C(C)CCCC2C)c1 (stereo unspecified),u,12.6µM*,x,-12.0%
COc1ccc(-n2c(N)c(C(=O)NCc3ccco3)c3nc4ccccc4nc32)cc1OC,13.1µM*,u,u,70.8%
COc1cc2c(c(OC)c1OC)-c1c(cc(OC)c(OC)c1OC)C[C@H](C)[C@H](C)C2,u,21.1%[8.37 µM],u,0.8%
COC(=O)[C@@H]1CCCN1Cc1c(C(=O)N2CCCCC2)nc2c(C)cccn12,-7.8%,-0.3%,8.28µM*,3.4%
COc1cc(/C=C/C(=O)OCC(=O)N2CCc3ccccc3C2)ccc1O,48.8%,u,0.0%,-6.5%
Cc1ccc(S(=O)(=O)N2CCOCC2)cc1C(=O)NCCN1C(=O)S/C(=C\c2ccccc2Cl)C1=O,-13.5%,12.6µM*,u,-3.5%
COc1ccc(C(=O)Nc2nc3ccccc3s2)c(OC)c1,u,-8.2%,13.1µM*,-1.0%
C/C(=N\N1CCCCCC1)c1c(O)n(-c2ccc(Cl)cc2)c(=O)[nH]c1=O,u,1.9%,3.2%,-0.7%

# Compound activity (PubChem)
